{"source": "PubChem BioAssay AID504329", "about": "(Southern Research Specialized Biocontainment Screening …, 2011)", "note": "Where “and” joins values, the source holds several entries; their conditions need not be identical. Equal entries are not always repeated. Hit rate of the full screen: of about 340,000 compounds, about 1,000 (0.29%) were called active. These entries were drawn from the full list. Measured potencies and affinities stand elsewhere. Values without a mark were called inactive. No stated cut-off is given here; in the data, inconclusive means inhibition above about 27% without an active follow-up result; inactive means below that."}
{"assay": "H1N1 influenza NS1A inhibitors, functional cell based assay (AID 504329)", "conditions": "percent inhibition, at 12.5 µM, hits give high values"}
{"compound": "O=C(c1cccc(C(F)(F)F)c1)C1CCCN(C(=O)c2cc(C3CC3)[nH]n2)C1", "note": "(centres undefined)", "inhibition": "-9.76%"}
{"compound": "CS(=O)(=O)Nc1ccc(C(=O)Nc2ccccc2C(=O)NCc2ccco2)cc1", "inhibition": "-1.06%"}
{"compound": "Cc1cc(C(=O)N/N=C/c2ccc([N+](=O)[O-])cc2)c2ccccc2n1", "inhibition": "8.83%"}
{"compound": "O=C(Cn1cncn1)N/N=C/c1ccccc1Cl", "inhibition": "-0.24%"}
{"compound": "O=C(Cn1cncn1)N/N=C/c1cccc2ccccc12", "inhibition": "-2.86%"}
{"compound": "O=C(CCC(=O)Nc1ccc(Br)cc1)N/N=C/c1cc([N+](=O)[O-])ccc1O", "inhibition": "-1.12%"}
{"compound": "Nc1nnc(CC(=O)N/N=C/c2ccc([N+](=O)[O-])cc2)s1", "inhibition": "-6.47%"}
{"compound": "Nc1nnc(CC(=O)N/N=C/c2cc([N+](=O)[O-])cc(Br)c2O)s1", "inhibition": "7.8%"}
{"compound": "O=C(N/N=C/c1cc([N+](=O)[O-])ccc1O)c1cc(-c2ccccc2)nc2ccccc12", "inhibition": "15.9%"}
{"compound": "O=C(CSc1ccccn1)N/N=C/c1cc([N+](=O)[O-])ccc1O", "inhibition": "21.2%"}
{"compound": "CC(OC(=O)C12CC3CC(CC(O)(C3)C1)C2)C(N)=O", "note": "(centres undefined)", "inhibition": "-5.93%"}
{"compound": "Cc1cc(C)n(-c2ccc(C(=O)Nc3ccc(N4CCOCC4)cc3)cc2)n1", "inhibition": "-0.85%"}
{"compound": "CC(Oc1ccc(Cl)cc1Cl)c1nc(-c2ccc(NC(=O)c3ccncc3)cc2)no1", "note": "(centres undefined)", "inhibition": "6.94%"}
{"compound": "CCOC(=O)N1CCN(S(=O)(=O)c2ccc(C)c(C)c2C)CC1", "inhibition": "-2.44%"}
{"compound": "C=C[C@@H]1CN2CCC1C[C@@H]2[C@@H](O)c1ccnc2ccc(OC)cc12", "note": "(some centres undefined)", "inhibition": "-0.14% and 2.49%"}
{"compound": "CCCCOc1ccc(CCC(=O)N/N=C/c2ccco2)cc1", "inhibition": "-16.9%"}
{"compound": "O=c1c(-c2ccnn2-c2ccc(F)cc2)cnc2n1CCS2", "inhibition": "11.8%"}
{"compound": "O=C(Nc1c2c(nn1-c1ccc(Cl)cc1)CS(=O)(=O)C2)C1CC1", "inhibition": "-8.81%"}
{"compound": "O=C(CSc1nnc(-c2ccc(Cl)cc2)n1-c1ccc(Cl)cc1)N/N=C/c1ccco1", "inhibition": "-4.44%"}
{"compound": "O=C1NCCCC1C(=O)N/N=C/c1ccccc1[N+](=O)[O-]", "note": "(centres undefined)", "inhibition": "4.74%"}
{"compound": "O=C1NCCCC1C(=O)N/N=C/c1ccccc1O", "note": "(centres undefined)", "inhibition": "1.62%"}
{"compound": "COc1ccc(N2CC(C(=O)Nc3ccc([N+](=O)[O-])cc3Br)CC2=O)cc1", "note": "(centres undefined)", "inhibition": "-1%"}
{"compound": "O=C(N/N=C/c1ccc([N+](=O)[O-])cc1)c1cccc(N2CCCC2=O)c1", "inhibition": "-4.45%"}
{"compound": "O=C(N/N=C/c1cc(Br)ccc1O)c1cccc(N2CCCC2=O)c1", "inhibition": "-7.38%"}
{"compound": "COc1ccc(N2CC(C(=O)N/N=C/c3ccc([N+](=O)[O-])cc3)CC2=O)cc1", "note": "(centres undefined)", "inhibition": "3.03%"}
{"compound": "COc1ccc(Cl)cc1C(=O)NC1=NCCS1", "inhibition": "3.24%"}
{"compound": "N#Cc1ccc(Oc2ncccn2)cc1", "inhibition": "-1.76%"}
{"compound": "CC(=O)Nc1ccc(S(=O)(=O)N(C)CC(=O)OCC(=O)c2cc(C)n(-c3ccc4c(c3)OCO4)c2C)cc1", "inhibition": "4.97%"}
{"compound": "COc1cc(/C=C2\\SC(=O)N(c3ccc(Cl)cc3)C2=O)cc([N+](=O)[O-])c1O", "inhibition": "-5.87%"}
{"compound": "COc1cc(/C=C2\\SC(=O)N(Cc3ccc(F)cc3)C2=O)cc([N+](=O)[O-])c1O", "inhibition": "26.1%"}
{"compound": "CCN(CC)c1ccc(C(=O)Nc2cccc(F)c2)cc1", "inhibition": "0.06%"}
{"compound": "CCN(CC)c1ccc(NC(=O)c2ccc3c(c2)OCO3)cc1", "inhibition": "21.3%"}
{"compound": "Cc1cc(C(=O)OCC(=O)Nc2ccccc2C)c(C)o1", "inhibition": "-4.72%"}
{"compound": "Cc1c(N=c2scc(-c3ccccc3)n2C)c(=O)n(-c2ccccc2)n1C", "inhibition": "-5.38%"}
{"compound": "Cc1c(N=C2C(=O)Nc3ccccc32)c(=O)n(-c2ccccc2)n1C", "inhibition": "11%"}
{"compound": "Cc1ccc(N2C(=O)CN(Cc3ccccc3)C2=S)cc1C", "inhibition": "-6.48%"}
{"compound": "O=[N+]([O-])c1cc(/C=N\\Nc2ccccn2)ccc1Cl", "inhibition": "-4.08%"}
{"compound": "O=C(N/N=C/c1ccc(O)c([N+](=O)[O-])c1)c1ccncc1", "inhibition": "13.6%"}
{"compound": "COc1ccc(CC(=O)Nc2cc(S(=O)(=O)N3CCOCC3)ccc2N2CCCC2)cc1OC", "inhibition": "2.03%"}
{"compound": "NC(=O)c1ccc(-c2c(-c3ccccc3)sc3ccccc23)cc1", "inhibition": "-3.51%"}
{"compound": "CCOC(=O)N1CCC(NC(=O)CCc2c(C)nc3c(c(C)nn3C(C)(C)C)c2C)CC1", "inhibition": "0.25%"}
{"compound": "CNC(=S)NNc1nc(-c2ccccc2)c2cc(Cl)ccc2n1", "inhibition": "8.4%"}
{"compound": "COc1ccccc1/C=N/Nc1nccnc1Cl", "inhibition": "4.08%"}
{"compound": "COc1ccc(/C=N/Nc2nccnc2Cl)c(OC)c1", "inhibition": "-10.3%"}
{"compound": "Nc1c(Cl)ncnc1N/N=C/c1ccc(O)cc1", "inhibition": "-15.8%"}
{"compound": "COc1ccc(/C=N/Nc2ncnc(Cl)c2N)cc1OC", "inhibition": "-17%"}
{"compound": "Nc1c(Cl)ncnc1N/N=C/c1ccnc2ccccc12", "inhibition": "-0.57%"}
{"compound": "Nc1c(Cl)ncnc1N/N=C/c1cccc(O)c1", "inhibition": "17.6%"}
{"compound": "Cc1cccc(NC(=S)NCc2ccc(F)cc2)c1C", "inhibition": "-12.3%"}
{"compound": "CN1CCN(c2ccc(CNC(=O)c3cc4ccccc4o3)cc2)CC1", "inhibition": "-11.5%"}
{"compound": "CCOC(=O)N1CCN(S(=O)(=O)c2ccc(C(=O)Nc3sc4c(c3C(N)=O)CC(C)(C)NC4(C)C)cc2)CC1", "inhibition": "-1.86%"}
{"compound": "O=C1NC(=Nc2ccccc2Br)SC1(CO)CO", "inhibition": "-3.43%"}
{"compound": "COc1cccc(CNc2ccc(S(=O)(=O)Nc3nccs3)cc2)c1O", "inhibition": "-5.98%"}
{"compound": "CC(=O)NC(CC(=O)O)c1ccccc1", "note": "(centres undefined)", "inhibition": "-5.66%"}
{"compound": "O=C(c1cc(-c2ccc(Cl)cc2)nc2ccccc12)N1CCOCC1", "inhibition": "-19.9%"}
{"compound": "COc1ccc(OC)c(C2=NS(=O)(=O)N(C)C(C(=O)NCc3ccco3)=C2)c1", "inhibition": "-7.9%"}
{"compound": "COc1ccc(CN2CCN(c3ccccn3)CC2)cc1OCc1ccccc1", "inhibition": "7.77%"}
{"compound": "O=C(c1cccc2ccccc12)N1CCN(c2ccc([N+](=O)[O-])c(NCc3ccco3)c2)CC1", "inhibition": "7.93%"}
{"compound": "CCc1nnc(NC(=O)c2cccc(C(=O)Nc3nnc(CC)s3)n2)s1", "inhibition": "-2.25%"}
{"compound": "CC(=O)Nc1nnc(CCS(=O)(=O)c2ccc(C)cc2)s1", "inhibition": "-6.45%"}
{"compound": "CCSc1nnc(NC(=O)c2ccccc2)s1", "inhibition": "-12.7%"}
{"compound": "CCc1nnc(NC(=O)c2cnccn2)s1", "inhibition": "-0.42%"}
{"compound": "CCSc1nnc(NC(=O)c2cccnc2Cl)s1", "inhibition": "-1.92%"}
{"compound": "Cc1ccc(S(=O)(=O)CCc2nnc(NC(=O)c3cnccn3)s2)cc1", "inhibition": "-1.91%"}
